Measured values taken from PubChem BioAssay (NCI).
This is part of a sample that, as a whole, favours compounds with a hit. Of some 83,000 tested, about 20% had one in any assay.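 Treatment: one concentration, 48 hours, 96-well format. Scoring: percent growth, with anything below 10 considered active.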 Values without a mark were called inactive. Activity calls are given as the source filed them.

Key:
Test in all cases: NCI-60 one-dose screen, 48 h (100 = growth as untreated, 0 = no growth, -100 = all killed)
Settings in all cases: 10 µM unless noted
T-47D breast = test system: T-47D breast
BT-549 breast = test system: BT-549 breast
MDA-MB-435 melanoma = test system: MDA-MB-435 melanoma
SW-620 colon = test system: SW-620 colon
MCF7 breast = test system: MCF7 breast
HCT-116 colon = test system: HCT-116 colon
HCC-2998 colon = test system: HCC-2998 colon
KM12 colon = test system: KM12 colon
MDA-MB-468 breast = test system: MDA-MB-468 breast

Structure (SMILES)	growth (T-47D breast)	growth (BT-549 breast)	growth (MDA-MB-435 melanoma)	growth (SW-620 colon)	growth (MCF7 breast)	growth (HCT-116 colon)	growth (HCC-2998 colon)	growth (KM12 colon)	growth (MDA-MB-468 breast)
COc1cc2c(c(OC)c1OC)C(=O)CC(c1cccc(NC(=O)[C@@H](N)CC(C)C)c1)O2 (stereo not given in full)	86%	94.3%	91.2%	107%	86.8%	101%	117%	97.2%	89.3%
N/C(=N\c1nc2ccccc2s1)NC(=O)Nc1c(Cl)cccc1Cl	18%	37.3%	-17.9% (active)	25.6%	15.6%	22.7%	68.6%	21.4%	-4.05% (active)
CCCCNC(=S)Nc1ccc(OCc2nc3ccccc3[nH]2)cc1	45.3%	65.9%	49.6%	91.5%	46.5%	63.7%	59.6%	1.01% (active)	–
Cc1ccc(C(=O)CSc2nc3ccc(C)cc3c(=O)n2-c2ccc(F)cc2)cc1	52.5%	73.9%	89.6%	89%	78.1%	18.8%	83.5%	93.7%	–
O=C(COc1ccc(NC(=O)Nc2ccc(Cl)c(Cl)c2)cc1)N=Nc1c(O)[nH]c2ccccc12	11.6%	-38.4% (active)	-63.8% (active)	-62% (active)	-6.27% (active)	-1.24% (active)	-49.3% (active)	-38.3% (active)	–
CCCCCCn1c(O)c(N=Nc2nc(-c3cc4ccccc4oc3=O)cs2)c2ccccc21	-12% (active)	-20.5% (active)	26.3%	56.2%	-18% (active)	-51.7% (active)	37.8%	13.6%	–
NS(=O)(=O)c1ccc(NNC(=O)CCC(=O)c2ccccc2)cc1	87.5%	104%	105%	102%	90.5%	99%	109%	104%	93.3%
COCOc1cc2oc(C(=O)N[C@@H](Cc3ccccc3)C(O)C(=O)NCc3ccccc3)c(C)c(=O)c2cc1OCOC (stereo not given in full)	98%	95.9%	38.9%	103%	67.5%	-15.3% (active)	114%	64.8%	79.9%
Cc1ccccc1[C@H]1C(C(=O)c2ccc(Cl)cc2)C2(N[C@@H]1c1ccccc1)C(=O)Nc1ccc(Cl)cc12 (stereo not given in full)	13%	-29.4% (active)	-35.4% (active)	-9.32% (active)	-22.3% (active)	-84.6% (active)	-54.2% (active)	-24.3% (active)	–
O=[N+]([O-])c1ccc(/C=C/c2nc3ccccc3n3c(=S)[nH]nc23)cc1	67.5%	59.1%	82.8%	87.3%	51.2%	70.6%	93.4%	79.3%	–
CC1(C)CC[C@]2(C(=O)O)CC[C@]3(C)C(=CCC4[C@@]5(C)C[C@@H](O)[C@@H]6OC(c7ccccc7Br)OC[C@@]6(C)C5CC[C@]43C)C2C1 (stereo not given in full)	20.4%	13.5%	28%	19.5%	7.28% (active)	6.88% (active)	18.8%	16.9%	18.4%
COc1ccc(/C=C/c2n(Cc3ccc4ccccc4c3)c3ccccc3[n+]2Cc2ccc3ccccc3c2)cc1	-70.1% (active)	-93.1% (active)	-91.1% (active)	-96.2% (active)	-71.3% (active)	-95.3% (active)	-84.3% (active)	-84.5% (active)	-83.9% (active)
Cc1ccc(C(=O)NN2C(=O)/C(=C/C=C/c3ccc([N+](=O)[O-])o3)SC2=S)cc1	-61.1% (active)	-90% (active)	-66.3% (active)	-69.1% (active)	-49.2% (active)	-77.7% (active)	-90% (active)	-83.2% (active)	-85.7% (active)
COc1cc(C2CC(c3cc(OC)c(OC)c(OC)c3)=Nc3c(N)nc(N)nc3N2)ccc1Oc1nc(NCCO)nc(N2CCOCC2)n1 (stereo not given)	90.3%	116%	100%	103%	87.4%	100%	115%	99.9%	–
COc1c(F)ccc(C(=O)Nc2ccc3nc(NC(=O)C4CCCN(S(=O)(=O)C5CC5)C4)sc3c2)c1F (stereo not given)	-5.4% (active)	-8.29% (active)	39.5%	78.7%	15.2%	32.2%	59.8%	44%	3.58% (active)
CC1CN(c2oc(-c3ccc([N+](=O)[O-])cc3)nc2C#N)CC(C)O1 (stereo not given)	97.4%	107%	100%	102%	88.4%	108%	101%	–	–
C=C1CCC2C3(C)COC(c4ccc(F)cc4)OC3CCC2(C)C1CC(O)C1=CCOC1=O (stereo not given)	31.6%	-31.9% (active)	29.6%	2.53% (active)	12.3%	-50.2% (active)	24.3%	–	–
O=C1c2c(c3c4cc(F)ccc4oc3c3[nH]c4ccc(Br)cc4c23)C(=O)N1O	23.9%	1.19% (active)	37.1%	34.9%	15.6%	34.5%	63.5%	34.5%	–
COc1cc(/C=C/C(=O)c2ccc(C)cc2)ccc1Oc1nc(Nc2ccc(F)cc2)nc(N(C)C)n1	15.4%	-30.1% (active)	53.9%	6.82% (active)	11.9%	-80.3% (active)	91.9%	65.4%	–
CCCS(=O)(=O)N1CCCC(C(=O)Nc2nc3ccc(NC(=O)c4ccc(F)c(OC)c4F)cc3s2)C1 (stereo not given)	-0.579% (active)	-11.9% (active)	36.4%	81.6%	13.1%	31.1%	72.5%	41.3%	–
O=C(NN1C(=O)/C(=C/C=C/c2ccc([N+](=O)[O-])o2)SC1=S)c1ccccc1O	-59.4% (active)	-91.3% (active)	-89.7% (active)	-69.5% (active)	-49.7% (active)	-68.5% (active)	-97% (active)	-83.5% (active)	-75.4% (active)
CC1(C)CC[C@]2(C(=O)O)CC[C@]3(C)C(=CCC4[C@@]5(C)C[C@@H](O)[C@@H]6OC(c7ccc(F)cc7)OC[C@@]6(C)C5CC[C@]43C)C2C1 (stereo not given in full)	33.3%	26%	48.9%	23.7%	12.8%	8.81% (active)	18.1%	12.3%	–
C=CC(=O)Nc1ccc(C)c(Oc2ccc(Cl)cc2)c1	41.8%	22.8%	43.9%	43.8%	36.8%	52.1%	58.4%	47.2%	–
CC(=O)OC[C@@]1(C)C2CC[C@]3(C)C(CC=C4C5CC(C)(C)CC[C@]5(C(=O)Nc5ccc(F)cc5)CC[C@]43C)[C@@]2(C)C[C@@H](OC(C)=O)[C@@H]1OC(C)=O (stereo not given in full)	30.7%	41.7%	44.2%	36.8%	27.3%	22.9%	48.6%	44.6%	–
C#CCOc1cc(N(CC)CC)ccc1C(C(=O)NC(C)(C)C)N(C(=O)C1CCc2cc(F)ccc2O1)c1ccc(F)c(Cl)c1 (stereo not given)	42.3%	61.9%	65.7%	74.3%	30.5%	38.2%	92%	57.5%	–
Cc1cccc(-c2nc(Nc3ccc(C)c(S(N)(=O)=O)c3)c3ccccc3n2)c1	29.1%	75.6%	34.9%	23.7%	1.69% (active)	25.3%	-63.7% (active)	-24.8% (active)	13.4%
COC(=O)C[C@](O)(CCCC(C)(C)O)C(=O)O[C@H]1C(OC)=C[C@@]23CCCN2CCc2cc4c(cc2[C@@H]13)OCO4	-7.62% (active)	-29.9% (active)	-26.8% (active)	-22.2% (active)	-17.7% (active)	-29.4% (active)	-61.3% (active)	-15.6% (active)	-36.6% (active)
CN(C)CCOc1ccc(C(=O)C2[C@H](c3ccc(Cl)cc3)[C@@H](c3ccccc3)NC23C(=O)Nc2ccc(Br)cc23)cc1 (stereo not given in full)	42%	67%	-66.5% (active)	-80% (active)	-59.8% (active)	-96.6% (active)	-94.4% (active)	-48.4% (active)	–
CCCCCCCCc1ccc(S(=O)(=O)Nc2ccc(CC)cc2C(=O)O)cc1	76.6%	108%	101%	103%	86%	87.7%	113%	97.7%	–
COc1ccc(N2N=C(c3ccc4c(c3)OCO4)CC2c2cccc(NC(=O)CCNS(=O)(=O)c3ccc(Cl)cc3)c2)cc1 (stereo not given)	28.9%	34.5%	41.1%	55.8%	8.85% (active)	26.9%	8.63% (active)	21.2%	10.1%
